Compounds with a hit are over-represented: about 9.5% of the library has one in this group of screens.
NS1 inh: blocks influenza NS1 protein function; 0.4% of 270,000 active; AID 2326; Potency, µM (series often up to 46.1 µM); note: actives are rising curves; nearly all actives have a fitted effect of over 50% in size
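Recovery from NS1-induced slow growth read by OD600 in budding yeast switched to galactose assay medium (pH 6.0, -URA) at 1:100 dilution. Compound 23 nl per well; the matching strain lacking NS1 serves as control.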
Pf growth 96h: P. falciparum growth inhibition at 96 hours | P. falciparum luciferase reporter growth, 96 h | Potency, µM (top dose mostly 28.7 µM), hits mostly inhibitors | 6.9% of 320,000 active | AID 504834; active = well fitted inhibition curve with a large enough effect; inconclusive = small, poorly fitted or top-dose-only effect, or another doubt; inactive = no such curve, though single readings can be large or run the other way
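Readout is luminescence from an integrated firefly luciferase in P. falciparum. Red cells, 2% hematocrit and 0.05% parasitemia final, were cultured with compound through two parasite generations (96 hours) at 37 C, 5% CO2.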
SARS PLP yeast: SARS-CoV PLP inhibition in yeast; AID 485353; Potency, µM (highest dose often 32.9 µM), usual class: activators; S. cerevisiae expressing SARS-CoV PLpro, growth rescue; 0.19% of 330,000 active; note: nearly all actives have a fitted effect of over 55% in size
RE007 growth inh: less growth of the S. pombe RE007 Vpr strain. S. pombe RE007 Vpr strain, BacTiter-Glo ATP luminescence, 24 h. Potency, µM (top dose mostly 92.2 µM), actives largely listed as inhibitors. 0.21% of 360,000 active. AID 651644; active = well fitted falling curve with a large enough effect; inconclusive = small, poorly fitted or top-dose-only effect; inactive = no such curve, though single readings can be large or run the other way; note: nearly all actives have a fitted effect of over 50% in size
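Fission yeast strain RE007, carrying one chromosomally integrated HIV-1 vpr copy, was seeded at OD 0.01 in PMG+AL medium with 23 nL pinned compound. After 24 h at 30 °C and 99% humidity, viability was read by BacTiter-Glo luminescence.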
Pf growth 48h: P. falciparum growth inhibition at 48 hours (one generation); 5.9% of 310,000 active; Potency, µM (highest dose often 28.7 µM), hits mostly inhibitors; P. falciparum luciferase growth in erythrocytes, 48 h; AID 504832; active = well fitted inhibition curve with a large enough effect; inconclusive = small, poorly fitted or top-dose-only effect, or another doubt; inactive = no such curve, though single readings can be large or run the other way
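A one-generation exposure of luciferase-tagged malaria parasites in RPMI 1640/Albumax erythrocyte culture, 37 C and 5% CO2. Inhibition is inferred from decreased luminescence after adding detection reagent.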
Hits are given with their value. Unless noted, calls come from the whole dose curve.

What do the screens show for `COc1ccc(-c2cc3nc(C)n(N)c(=O)c3s2)cc1`?
NS1 inh: inactive; Pf growth 96h: inactive; SARS PLP yeast: inactive; RE007 growth inh: 11.2µM; Pf growth 48h: inactive

Results for Oc1ccc(N2CCN(Cc3nc4ccccc4[nH]3)CC2)cc1 ?
NS1 inh: inactive; Pf growth 96h: inconclusive; SARS PLP yeast: inactive; RE007 growth inh: inactive; Pf growth 48h: inactive

What do the screens show for `O=C(Cn1nnc2ccccc21)c1ccc([N+](=O)[O-])cc1`?
NS1 inh: inactive; Pf growth 96h: inactive; SARS PLP yeast: inactive; RE007 growth inh: inactive; Pf growth 48h: inactive

Results for O=C(CN1C(=O)C2C3C=CC(C3)C2C1=O)NCCc1ccccc1 (stereo not given) ?
NS1 inh: inactive; Pf growth 96h: inactive; SARS PLP yeast: inactive; RE007 growth inh: inconclusive; Pf growth 48h: inactive

How did COC(=O)[C@@H]1CCCN1Cc1c(C(=O)N2CCCCC2)nc2c(C)cccn12 do in these assays?
NS1 inh: inactive; Pf growth 96h: 8.3µM; SARS PLP yeast: inactive; RE007 growth inh: inactive; Pf growth 48h: inactive

Results for CN1CCN(c2nc3c(c(=O)[nH]c(=O)n3C)n2CCCSc2nnnn2-c2ccccc2)CC1 ?
Pf growth 96h: 9.28µM; SARS PLP yeast: inactive; RE007 growth inh: inactive; Pf growth 48h: inconclusive

What do the screens show for `CC(C)(C)CC(C)(C)c1ccc(O)c(Cc2ccc(Cl)cc2Cl)c1`?
Pf growth 96h: 3µM; RE007 growth inh: inactive; Pf growth 48h: 1.9µM

Results for O[C@@H](c1cc([C@@]23C[C@H]4CC[C@@H]2C[C@H](C4)C3)nc2c(Cl)cc(Cl)cc12)C1CCCCN1 (stereo not given in full) ?
NS1 inh: inactive

How did CCCCOc1ccccc1C1C(C(=O)OC)=CN(CC)C=C1C(=O)OC do in these assays?
NS1 inh: inactive; Pf growth 96h: inactive; SARS PLP yeast: inactive; RE007 growth inh: inactive; Pf growth 48h: inconclusive

What do the screens show for `CN(C)c1nc(NNC(=O)c2ccccc2)nc(N(C)C)n1`?
RE007 growth inh: inactive

Results for CCOC(=O)C1=C(C)n2c(s/c(=C/c3cccc([N+](=O)[O-])c3)c2=O)=NC1c1ccc(O)c(OC)c1 (stereo not given) ?
NS1 inh: inactive; SARS PLP yeast: inactive; RE007 growth inh: inactive; Pf growth 48h: 2.9µM

Results for COc1ccc(COC(=O)C2=C(C)NC(=O)NC2c2ccc(O)c(OC)c2)cc1 (stereo not given) ?
NS1 inh: inactive; Pf growth 96h: 10µM; SARS PLP yeast: inactive; RE007 growth inh: inactive

Results for Cc1cc(NC(=O)CCN2C(=O)C3C4CCC(C4)C3C2=O)cc(C)c1Br (stereo not given) ?
NS1 inh: inactive; Pf growth 96h: 0.928µM; SARS PLP yeast: inactive; RE007 growth inh: inactive; Pf growth 48h: inactive

What do the screens show for `Cc1ccc(OCC(=O)Nc2cc(C(C)(C)C)on2)cc1C`?
NS1 inh: inactive; Pf growth 96h: inactive; SARS PLP yeast: inactive; RE007 growth inh: inactive; Pf growth 48h: 5.2µM

How did c1ccc(CN(Cc2cccs2)C(c2cccs2)c2nnnn2C2CCCC2)cc1 (stereo not given) do in these assays?
NS1 inh: inactive; SARS PLP yeast: inactive; RE007 growth inh: inactive; Pf growth 48h: 13µM

How did CC(C)c1ccccc1NC(=O)COC(=O)c1cccnc1 do in these assays?
NS1 inh: inactive; Pf growth 96h: 13µM; SARS PLP yeast: inactive; RE007 growth inh: inactive; Pf growth 48h: inactive

What do the screens show for `CC1CCN(C(=O)C2CCC(=O)N(Cc3ccc(Cl)cc3)C2)CC1` (stereo not given)?
NS1 inh: inactive; Pf growth 96h: inactive; SARS PLP yeast: inactive; RE007 growth inh: inactive; Pf growth 48h: inactive

What do the screens show for `Cc1ccc(F)cc1NC(=O)c1sc2ncn(CC(=O)N3CCN(c4ccccn4)CC3)c(=O)c2c1C`?
NS1 inh: inactive; Pf growth 96h: 15µM; SARS PLP yeast: inactive; RE007 growth inh: inactive; Pf growth 48h: inactive

How did O=C(NCCc1ccc(Cl)cc1)c1ccc(Br)s1 do in these assays?
NS1 inh: inactive; Pf growth 96h: inconclusive; SARS PLP yeast: inactive; RE007 growth inh: inactive; Pf growth 48h: inactive

What do the screens show for `CCN1CCC(Nc2ccnc3cc(Cl)ccc23)CC1`?
NS1 inh: inactive; Pf growth 96h: 0.0041µM; SARS PLP yeast: inactive; RE007 growth inh: inactive; Pf growth 48h: 0.0329µM

How did Cc1cc(=O)oc2cc(OCC(=O)NCc3ccccn3)ccc12 do in these assays?
NS1 inh: inactive; Pf growth 96h: inconclusive; SARS PLP yeast: inactive; RE007 growth inh: inactive; Pf growth 48h: inconclusive

Results for Cc1ccc(NC(=O)c2cc(-c3ccccc3)nn2-c2ccccc2)c(Br)c1 ?
NS1 inh: inactive; Pf growth 96h: 12µM; SARS PLP yeast: inactive; RE007 growth inh: inactive; Pf growth 48h: inconclusive

How did O=C(NCCc1ccc(O)cc1)c1[nH]c(C(F)(F)F)nc1-c1ccccc1 do in these assays?
RE007 growth inh: inactive

How did CCOC(=O)CSc1nc2ccccc2c(=O)n1C1CCCC1 do in these assays?
NS1 inh: inactive; Pf growth 96h: inactive; SARS PLP yeast: inactive; RE007 growth inh: inactive; Pf growth 48h: inconclusive

How did CC(C)NC(=O)CC(c1ccccc1)c1cc(Br)ccc1O (stereo not given) do in these assays?
NS1 inh: inactive; Pf growth 96h: inconclusive; SARS PLP yeast: inactive; RE007 growth inh: inactive

Results for O=C(Cn1cc([N+](=O)[O-])ccc1=O)N1CCc2ccccc21 ?
SARS PLP yeast: inactive; RE007 growth inh: inactive

What do the screens show for `Cc1cc2c(cc1C)NC(C)CC(=O)N2` (stereo not given)?
RE007 growth inh: inactive

What do the screens show for `CCOc1ccc(NC(=O)CN(C)C(=O)c2sc3ccccc3c2Cl)cc1OCC`?
Pf growth 96h: inactive; SARS PLP yeast: inactive; RE007 growth inh: inactive; Pf growth 48h: inactive

What do the screens show for `COC(=O)c1ccc(NC(=O)Cn2nnc3ccccc32)cc1`?
NS1 inh: inactive; Pf growth 96h: 5.2µM; SARS PLP yeast: inconclusive; RE007 growth inh: inactive; Pf growth 48h: inactive

What do the screens show for `COc1ccccc1N(Cc1ccccc1)S(=O)(=O)c1cccc(C(=O)Nc2ccc(C(C)=O)cc2)c1`?
NS1 inh: inactive; Pf growth 96h: 3.7µM; SARS PLP yeast: inactive; RE007 growth inh: inactive; Pf growth 48h: inconclusive

What do the screens show for `Cc1cc(O)c(CN(C)C)c2c1C(=O)/C(=C/c1ccco1)O2`?
NS1 inh: inactive; Pf growth 96h: 5.2µM; SARS PLP yeast: inactive; RE007 growth inh: inactive; Pf growth 48h: 6.6µM

What do the screens show for `COCC1CCCN(Cc2cn(Cc3ccccc3)nc2-c2cc3ccccc3o2)C1` (stereo not given)?
NS1 inh: inactive; Pf growth 96h: inactive; SARS PLP yeast: inactive; RE007 growth inh: inactive; Pf growth 48h: inconclusive

How did O=C(CNCC1CCCO1)Nc1ccc(N2CCCCCC2)cc1 (stereo not given) do in these assays?
NS1 inh: inactive; Pf growth 96h: 0.262µM; SARS PLP yeast: inactive; RE007 growth inh: inactive; Pf growth 48h: inactive

What do the screens show for `CC(C)c1ccc(O)c(NC(=O)c2cccnc2)c1`?
NS1 inh: inactive; Pf growth 96h: 10µM; SARS PLP yeast: inactive; RE007 growth inh: inactive

Results for CCOc1ccc(/C=N/NC(=S)NC2CC3CCC2C3)cc1 (stereo not given) ?
NS1 inh: inactive; Pf growth 96h: inconclusive; SARS PLP yeast: inactive; RE007 growth inh: inactive; Pf growth 48h: inconclusive
